Source: PubChem (National Center for Advancing Translational Sciences (NCATS))
DT40 TDP1 no CPT – qHTS for Inhibitors of human tyrosyl-DNA phosphodiesterase 1 (TDP1): qHTS in cells in absence of CPT; AID 686978, 2013; Potency, µM (doses to about 46.2 µM), inactives show at the top dose activity change, negative = growth inhibition, most hits filed as inhibitors; DT40 Tdp1-/- hTDP1 cells, no CPT, ATP luminescence, 48 h; 15% of 420,000 active; also: potency is read from the fitted curve at half-maximal effect; % is scaled to controls: 0 for no effect and ±100 for the full control effect; nearly all actives have a fitted effect of over 55% in size
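Seeded 400 DT40-hTDP1 cells/well (vehicle DMSO, no 20 nM CPT); pinned compounds; ≥48 hr at 37 °C; CellTiter-Glo luminescence as viability measure.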
TDP1 cell CPT – growth inhibition of DT40 Tdp1-/-;hTDP1 cells with camptothecin (screen for TDP1 inhibitors); chicken DT40 Tdp1-/-;hTDP1 cells + 20 nM CPT, ATP luminescence, 48 h; Potency, µM (titrated, usually from 46.2 µM), for the others: at the top dose activity change, negative = growth inhibition, hits mostly inhibitors; 12% of 420,000 active; also: potency is read from the fitted curve at half-maximal effect; % is scaled to controls: 0 for no effect and ±100 for the full control effect; nearly all actives have a fitted effect of over 55% in size
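Cell growth measured by CellTiter-Glo luminescence after a minimum 48 h, 37 C compound exposure with 20 nM CPT in Tdp1-knockout DT40 cells stably expressing hTDP1, seeded 400/well; qHTS titration format.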
IL-1B inflam inh – inhibitors of inflammasome signaling (IL-1 beta secretion) | THP-1 LPS/ATP IL-1B secretion, AlphaLISA, 16 h; active compounds read low | activity change, % at 57.5 µM | 4.7% of 360,000 active; in the data active = activity change below about -50%; inconclusive = mostly about -30% to -49%; also: % is scaled to controls: 0 for no effect and ±100 for the full control effect
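Secreted IL-1B measured by AlphaLISA bead assay after 16 h compound exposure of THP-1 cells; compounds (final up to 57.5 uM) added 1 h before LPS (250 ng/mL) and ATP (1.25 mM) stimulation; lower signal means less secretion.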
HepG2 viability – HepG2 cytotoxicity, counter-screen for TGF-b inhibitors | HepG2 CAGA-GFP viability, ATP luminescence, 18 h | Potency, µM (top dose mostly 46.1 µM), inactives show at the highest dose activity change, negative = cytotoxicity, usual class: cytotoxic | 0.76% of 410,000 active | AID 588856; also: potency is read from the fitted curve at half-maximal effect
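CellTiter-Glo luminescence gave cytotoxicity after 18 hours at 37 degrees C. The cells were HepG2 CAGA-GFP in 1% FBS DMEM, stimulated with 500 pg/mL TGF-beta after compound addition. %Activity was normalised to no-cell wells (complete cell-killing) and DMSO (no toxicity), and curves were fitted and classified.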
ASM inhibitor – blocks human secretory acid sphingomyelinase. placental ASM, HMU-PC fluorogenic substrate, 60 min. Potency, µM (highest dose often 57.5 µM), inactives show at the highest dose activity change, negative = inhibition, most hits filed as inhibitors. 0.006% of 340,000 active; also: potency is read from the fitted curve at half-maximal effect
Target sequence (P17405 47-631 limits assumed): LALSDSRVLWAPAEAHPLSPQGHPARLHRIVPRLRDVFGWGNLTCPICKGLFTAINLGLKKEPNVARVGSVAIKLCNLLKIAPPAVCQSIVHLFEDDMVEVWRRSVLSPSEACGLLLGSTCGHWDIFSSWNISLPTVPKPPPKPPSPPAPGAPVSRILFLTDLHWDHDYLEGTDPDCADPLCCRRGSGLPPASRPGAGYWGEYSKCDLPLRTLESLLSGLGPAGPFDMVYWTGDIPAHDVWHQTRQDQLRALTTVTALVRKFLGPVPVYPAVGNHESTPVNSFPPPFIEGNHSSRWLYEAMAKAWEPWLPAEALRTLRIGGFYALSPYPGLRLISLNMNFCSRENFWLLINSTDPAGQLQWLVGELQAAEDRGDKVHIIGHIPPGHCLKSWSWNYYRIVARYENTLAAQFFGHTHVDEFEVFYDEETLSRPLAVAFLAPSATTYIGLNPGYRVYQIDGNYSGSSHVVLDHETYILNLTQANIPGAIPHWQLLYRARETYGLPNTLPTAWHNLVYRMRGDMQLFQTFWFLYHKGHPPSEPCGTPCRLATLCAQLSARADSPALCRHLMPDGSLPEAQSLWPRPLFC
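qHTS format. ASM enzyme prepared from human placenta hydrolyses the fluorogenic substrate HMU-PC0 (9 uM final) over 60 min at 37 °C after a 10 min compound preincubation.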
TGFb inhibitor – TGF-b pathway inhibition; HepG2 CAGA-GFP TGF-b/SMAD3 reporter, GFP fluorescence, 18 h; TGF-beta stimulated, 500 pg/mL final; Potency, µM (series often up to 46.1 µM), without a hit: at the top dose activity, negative = inhibition, most hits filed as inhibitors; 1.2% of 410,000 active; AID 588855; also: potency is read from the fitted curve at half-maximal effect; % is scaled to controls: 0 for no effect and ±100 for the full control effect; nearly all actives have a fitted effect of over 65% in size
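Cell-based qHTS in HEPG2 carrying a CAGA-GFP Smad reporter; compounds added before 500 pg/mL final TGF-beta, 18 h incubation at 37 degrees C, GFP fluorescence quantified per cell by imaging cytometry.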
* hit, by the source's call; ! = repeats disagree. Hits are enriched below; roughly 19% of the tested compounds scored in any of these assays. Unless noted, calls follow the shape of the dose curve; as a rule, active = well fitted curve in the direction sought with a large enough effect; inconclusive = small, poorly fitted or top-dose-only effect, or another doubt; inactive = no such curve, though single readings can be large; an effect the other way counts as inactive or inconclusive.

For CC(=NNc1ccc2ccccc2n1)c1ccccc1O the results were DT40 TDP1 no CPT inconclusive, TDP1 cell CPT inconclusive, IL-1B inflam inh -59*, HepG2 viability -27%, ASM inhibitor -1% and TGFb inhibitor inconclusive.
Cc1cc(C(=O)COC(=O)c2ccc(O)cc2)c(C)n1CCc1ccc(F)cc1 was read as DT40 TDP1 no CPT -26%, TDP1 cell CPT 0%, IL-1B inflam inh 13, HepG2 viability 4%, ASM inhibitor -2% and TGFb inhibitor -8%.
Cc1cccc(OCC(=O)Nc2cc(C)c(O)c(-c3nc4ccccc4o3)c2)c1 was read as DT40 TDP1 no CPT inconclusive, TDP1 cell CPT 11µM*, HepG2 viability 6% and TGFb inhibitor 35%.
For O=C(COc1cccc2ccccc12)Nc1cc(Cl)ccc1C(=O)O the results were DT40 TDP1 no CPT -10%, TDP1 cell CPT 11%, IL-1B inflam inh -53*, HepG2 viability -31%, ASM inhibitor 8% and TGFb inhibitor 0%.
CNc1nc(C)c(C(C)(C)C)s1 was read as DT40 TDP1 no CPT -8%, TDP1 cell CPT 1%, IL-1B inflam inh 20, HepG2 viability 8%, ASM inhibitor 1% and TGFb inhibitor 3%.
O=C(CCS(=O)(=O)c1ccccc1)Nc1nccs1 was read as DT40 TDP1 no CPT inconclusive, TDP1 cell CPT inconclusive, IL-1B inflam inh -3, HepG2 viability 1%, ASM inhibitor 2% and TGFb inhibitor inconclusive.
`CCOc1cc(/C=N/NC(=S)Nc2ccccc2C(F)(F)F)ccc1OCC(=O)N1CCOCC1` gave DT40 TDP1 no CPT 8.2µM*, TDP1 cell CPT 5.8µM*, IL-1B inflam inh -17, HepG2 viability -4%, ASM inhibitor -12% and TGFb inhibitor -5%.
`O=C1C2CCCCN2C(=O)N1CCCCN1CCN(c2ccc([N+](=O)[O-])cc2)CC1` (configuration not stated) gave DT40 TDP1 no CPT 15µM*, TDP1 cell CPT inconclusive, IL-1B inflam inh -5, HepG2 viability -9%, ASM inhibitor -14% and TGFb inhibitor 5%.
O=C(c1cccc(C(F)(F)F)c1)C1CCCN(C(=O)c2cc(C3CC3)[nH]n2)C1 (configuration not stated) was read as DT40 TDP1 no CPT inconclusive, TDP1 cell CPT inconclusive, IL-1B inflam inh -4, HepG2 viability -8%, ASM inhibitor -1% and TGFb inhibitor -19%.
Screening CC(C)(C)c1ccc(C(=O)c2c[nH]c(C(=O)NCc3cccnc3)c2)cc1 returned DT40 TDP1 no CPT 16µM*, TDP1 cell CPT 18µM*, IL-1B inflam inh -11, HepG2 viability -22%, ASM inhibitor 0% and TGFb inhibitor -6%.
Screening CCCCN1CC(COCc2ccccc2)Oc2cccc(Oc3ccc(C)cc3)c2S1(=O)=O (configuration not stated) returned DT40 TDP1 no CPT 7.3µM*, TDP1 cell CPT 8.2µM*, IL-1B inflam inh 16, HepG2 viability -51%, ASM inhibitor -3% and TGFb inhibitor -8%.
Screening C=CCn1c(SCC(=O)N2CCOCC2)nc(O)c(Cc2ccccc2)c1=O returned DT40 TDP1 no CPT 13µM*, TDP1 cell CPT inconclusive, IL-1B inflam inh -1, HepG2 viability 6%, ASM inhibitor -2% and TGFb inhibitor 16%.
For CCC(c1nnc(SCC(=O)Nc2cc(S(C)(=O)=O)ccc2Cl)n1Cc1ccccc1)N(C)C (configuration not stated) the results were DT40 TDP1 no CPT -9%, TDP1 cell CPT -15%, IL-1B inflam inh 10, HepG2 viability 5%, ASM inhibitor 2% and TGFb inhibitor 8%.
For Cc1cc(C(C)(C)C)ccc1OCCN1CCCC1 the results were DT40 TDP1 no CPT inconclusive, TDP1 cell CPT -27%, IL-1B inflam inh -8, HepG2 viability -18%, ASM inhibitor 0% and TGFb inhibitor -18%.
Screening COc1ccc([C@H]2C[C@H](O)C[C@@H](CCn3cc(-c4ccccc4)nn3)O2)cc1 returned DT40 TDP1 no CPT inconclusive, TDP1 cell CPT inconclusive and IL-1B inflam inh 69.
Screening Cc1cc(NC(=O)c2cc(-c3cccc(Cl)c3)on2)n(-c2ccccc2)n1 returned DT40 TDP1 no CPT inconclusive, TDP1 cell CPT inconclusive, HepG2 viability -2% and TGFb inhibitor 2%.
Screening N#Cc1ccc(-n2c(-c3ccccc3)nnc2-c2ccccc2)cc1C#N returned DT40 TDP1 no CPT 16µM*, TDP1 cell CPT inconclusive, IL-1B inflam inh -74*, HepG2 viability 2%, ASM inhibitor -8% and TGFb inhibitor 2%.
For COc1ccc(C(=O)CSc2nnc(-c3ccco3)n2CC2CCCO2)cc1 (configuration not stated) the results were DT40 TDP1 no CPT inconclusive, TDP1 cell CPT inconclusive, IL-1B inflam inh -7, HepG2 viability -21%, ASM inhibitor -2% and TGFb inhibitor 8%.
O=C1Cc2cc(S(=O)(=O)NCc3ccccc3Cl)cc3c2N1CCC3 was read as DT40 TDP1 no CPT -18%, TDP1 cell CPT -30%, IL-1B inflam inh 21, HepG2 viability 5%, ASM inhibitor -2% and TGFb inhibitor 3%.
COc1ccc(-c2nn(C)c3sc(C(=O)Nc4cccc(F)c4)cc23)cc1OC was read as DT40 TDP1 no CPT 10µM*, TDP1 cell CPT 15µM*, HepG2 viability -55% and TGFb inhibitor -3%.
Screening COc1cc(/C=N/NC(=O)c2cccc([N+](=O)[O-])c2)ccc1OCc1ccccc1 returned DT40 TDP1 no CPT inconclusive, TDP1 cell CPT inconclusive, IL-1B inflam inh -3, HepG2 viability -25%, ASM inhibitor 0% and TGFb inhibitor 13%.
For O=c1ccc2cc(S(=O)(=O)Nc3ccc(Br)cc3)ccc2o1 the results were DT40 TDP1 no CPT -26%, TDP1 cell CPT -2%, IL-1B inflam inh -7, HepG2 viability -29%, ASM inhibitor -4% and TGFb inhibitor -26%.
For COCCNC(=S)N/N=C(\C)c1ccc(O)cc1 the results were DT40 TDP1 no CPT inconclusive, TDP1 cell CPT inconclusive, IL-1B inflam inh 8, HepG2 viability 6%, ASM inhibitor 5% and TGFb inhibitor -11%.
For O=C(CSc1ccccn1)N1CCN(c2ncc(C(F)(F)F)cc2Cl)CC1 the results were DT40 TDP1 no CPT 16µM*, TDP1 cell CPT inconclusive, IL-1B inflam inh -8, HepG2 viability -19%, ASM inhibitor 3% and TGFb inhibitor 4%.
